According to PubChem BioAssay (EPA / NIEHS):
Several values for one entry are separate records, joined by “and”; a condition that tells them apart may be missing. Identical values can stand only once. Results filed as inconclusive are left out. More than one record can exist for a structure, and the calls need not agree. Activity calls are given as the source filed them. How the source made its calls, unless noted: active means hit-call score of the fitted dose curve at least 0.9, where 1 is the maximum; inactive means score below 0.9.

Legend:
[1] = ATG_NFI_CIS: Attagene CIS-FACTORIAL HepG2 Assay for human Nuclear Factor I (NFI) (AID 2282989); settings: HepG2 cis-regulatory reporter, NFI response element transcription; actives raise or lower the signal
Method in brief: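 Multiplexed cis-reporter system in human HepG2 cells reports native TF activity as reporter mRNA induction 24 h post-dose. Fragments labelled with 6-FAM, HpaI-digested and resolved by capillary electrophoresis; activity fitted both directions versus DMSO.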

[2] = ATG_NF_kB_CIS: Attagene CIS-FACTORIAL HepG2 Assay for human Nuclear Factor Kappa B (NF-kB) (AID 2282991); settings: HepG2 Attagene cis-factorial NF-kB reporter mRNA; actives raise or lower the signal
Method in brief: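 HepG2, transient multi-reporter transfection, cis promoter elements (endogenous TFs). 24 h exposure. Total RNA → RT → PCR → 6-FAM label → HpaI → CE. Gain/loss vs DMSO.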

[3] = ATG_NRF2_ARE_CIS: Attagene CIS-FACTORIAL HepG2 Assay for human Nuclear Factor Erythroid 2 Related Factor 2 (NFR2) response to Antioxidant Response Elements (ARE) (AID 2282992); settings: HepG2 Attagene ARE/NRF2 reporter, transcription factor activity; actives raise or lower the signal;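 on AC50: reporter mRNA level measured by RT-PCR and capillary electrophoresis fluorescence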
Method in brief: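 Endogenous transcription factor activity in human liver HepG2 cells is tracked via a cis-element-driven reporter within a multiplexed set. mRNA induction is read by RT-PCR and capillary electrophoresis after 24 h, with DMSO as baseline.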

[4] = ATG_Oct_MLP_CIS: Attagene CIS-FACTORIAL HepG2 Assay for human Octamer-Binding Transcription Factor (Oct) (AID 2282993); settings: HepG2 Attagene cis-factorial Oct reporter, mRNA; actives raise or lower the signal
Method in brief: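 After 24 h compound exposure, transfected HepG2 cells were lysed for total RNA; reporter-specific cDNA was PCR-amplified, fluorescently labelled and sized by capillary electrophoresis. Bidirectional curve fitting used DMSO as baseline.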

[5] = BSK_3C_TissueFactor: BioMAP Diversity Plus: 3C Assay for Tissue Factor Biomarker Activity (AID 2282997); settings: BioMAP 3C HUVEC, tissue factor biomarker readout; actives raise or lower the signal
Method in brief: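 Readout: Tissue Factor ELISA. Cells: human primary umbilical vein endothelium. Time: 24 h after dosing. Analysis: bidirectional fit, DMSO baseline.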

[6] = BSK_3C_uPAR: BioMAP Diversity Plus: 3C Assay for Urokinase-type plasminogen activator receptor (uPAR) Biomarker Activity (AID 2282998); settings: BioMAP 3C HUVEC, uPAR biomarker ELISA; actives raise or lower the signal
Method in brief: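 Values derive from bidirectional curve fitting relative to DMSO, which served as baseline of activity. uPAR was measured by ELISA in human umbilical vein endothelial primary cultures 24 h after compound addition.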

[7] = BSK_3C_VCAM1: BioMAP Diversity Plus: 3C Assay for Vascular cell adhesion molecule 1 (VCAM1) Biomarker Activity (AID 2282999); settings: BioMAP 3C HUVEC, VCAM1 ELISA, cytokine-stimulated; actives raise or lower the signal
Method in brief: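 Activity fitted in both directions relative to DMSO, with ELISA measurement of the surface marker on primary HUVEC (3C) at 24 h post-treatment; parallel SRB staining (0.1% SRB, TCA-fixed, 560 nm) flagged overt cytotoxicity.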

[8] = BSK_4H_Eotaxin3: BioMAP Diversity Plus: 4H Assay for Eotaxin 3 Biomarker Activity (AID 2283000); settings: primary human endothelial cells (HUVEC); actives raise or lower the signal;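 on outcome: CCL26 protein level quantified by ELISA in parallel with SRB cytotoxicity check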
Method in brief: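 HUVEC, 24 h post-dose, ELISA for Eotaxin-3/CCL26. Gain or loss of signal fitted bidirectionally vs DMSO baseline.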

[9] = biological target: human Peroxisome Proliferator-activated Receptor alpha (PPARa), PPARA (gene 5465) (UniProt Q07869); test: ATG_PPARa_TRANS: Attagene TRANS-FACTORIAL HepG2 Assay for human Peroxisome Proliferator-activated Receptor alpha (PPARa) (AID 2283001; active means hit-call score of the fitted dose curve at least 0.9, where 1 is the maximum;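 on AC50: potency for gain of reporter signal over DMSO so agonist or activator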)
Method in brief: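 Reporter transcripts quantified by RT-PCR plus capillary electrophoresis after 24 h treatment, fitted upward relative to DMSO. Cells: human HepG2 transiently carrying multiple GAL4-UAS reporter units driven by NR-Gal4 chimeras.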

[10] = biological target: human Peroxisome Proliferator-activated Receptor delta (PPARd), PPARD (gene 5467) (UniProt Q03181); test: ATG_PPARd_TRANS: Attagene TRANS-FACTORIAL HepG2 Assay for human Peroxisome Proliferator-activated Receptor delta (PPARd) (AID 2283002; active means hit-call score of the fitted dose curve at least 0.9, where 1 is the maximum)
Method in brief: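 Read-out is induced reporter mRNA, quantified by RT-PCR with fluorescent labelling and capillary electrophoresis after 24 h dosing. Cells are HepG2 transiently carrying multiple GAL4-UAS reporter units driven by exogenous NR-GAL4 chimeras; DMSO serves as baseline.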

[11] = read-out: Intercellular Adhesion Molecule 1 (ICAM1), ICAM1 (gene 3383); test: BSK_3C_ICAM1: BioMAP Diversity Plus: 3C Assay for Intercellular Adhesion Molecule 1 (ICAM1) Biomarker Activity (AID 2283003); settings: primary human endothelial cells (HUVEC); actives raise or lower the signal
Method in brief: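 Chemicals are dosed onto primary human umbilical vein endothelium (3C system). After 24 h, ICAM-1 is measured by ELISA, and responses are fitted bidirectionally relative to DMSO.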

[12] = BSK_3C_Proliferation: Cell Proliferation Assessment in the BioMAP Diversity Plus: 3C Assay (AID 2283006); settings: primary human endothelial cells (HUVEC);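 on AC50: potency may reflect either rise or fall in cell number versus DMSO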
Method in brief: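 Cells (human umbilical vein endothelial, sub-confluent) receive test chemical; after 48 h they are fixed in 10% trichloroacetic acid, stained with 0.1% SRB and read at 560 nm. Activity is referenced to DMSO, fitting increases and decreases.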

[13] = biological target: Peroxisome proliferator-activated receptor gamma (Homo sapiens) (UniProt P37231); test: ATG_PPARg_TRANS: Attagene TRANS-FACTORIAL HepG2 Assay for human Peroxisome Proliferator-activated Receptor-gamma (PPARg) (AID 2283007; active means hit-call score of the fitted dose curve at least 0.9, where 1 is the maximum)
Method in brief: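 Multiplexed reporter transcription units in HepG2, 24 h dosing, reporter transcripts quantified by fluorescent RT-PCR and capillary electrophoresis. Increase over DMSO scored.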

[14] = biological target: Nuclear receptor subfamily 1 group I member 2 (Homo sapiens) (UniProt O75469); test: ATG_PXR_TRANS: Attagene TRANS-FACTORIAL HepG2 Assay for human Pregnane X Receptor (PXR) (AID 2283008; active means hit-call score of the fitted dose curve at least 0.9, where 1 is the maximum)
Method in brief: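 HepG2 transfected (FuGene 6) with GAL4-UAS reporter units + PXR-Gal4 chimera; dosed 24 h. Total RNA → oligo(dT) RT → PCR → 6-FAM primer extension → HpaI cut → CE. Gain-of-signal vs DMSO.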

[15] = biological target: human RAR-related Orphan Receptor gamma (RORg), RORC (gene 6097) (UniProt P51449); test: ATG_RORg_TRANS: Attagene TRANS-FACTORIAL HepG2 Assay for human RAR-related Orphan Receptor gamma (RORg) (AID 2283011; active means hit-call score of the fitted dose curve at least 0.9, where 1 is the maximum)
Method in brief: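 Readout: reporter transcript induction (RT-PCR, fluorescent primer extension, capillary electrophoresis) after 24 h compound exposure of transiently transfected HepG2 cells carrying a RORg-Gal4 chimera and GAL4-UAS reporters; DMSO served as baseline, with increasing signal fitted.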

[16] = biological target: Cellular tumor antigen p53 (Homo sapiens) (UniProt P04637); test: ATG_p53_CIS: Attagene CIS-FACTORIAL HepG2 Assay for human p53 Transcription Factor (AID 2282994); settings: HepG2 p53 cis-element reporter, Attagene mRNA; actives raise or lower the signal
Method in brief: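 Steps: transfect HepG2 with multiplexed cis reporter constructs; dose chemicals 24 h; extract RNA, reverse-transcribe, PCR-amplify reporter sequences; FAM-label, HpaI-digest, resolve fragments by CE. Activity fitted both directions relative to DMSO.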

[17] = biological target: Myc proto-oncogene protein (Homo sapiens) (UniProt P01106); test: ATG_Myc_CIS: Attagene CIS-FACTORIAL HepG2 Assay for human Myelocytomatosis (Myc) Proto-Oncogene Transcription Factor (AID 2282990); settings: HepG2, Attagene cis-reporter transcription factor activity; actives raise or lower the signal
Method in brief: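 After 24 h chemical treatment of HepG2 cells carrying multiplexed cis-regulated reporter constructs, reporter transcripts quantified by RT-PCR and capillary electrophoresis of fluorescent fragments. Gain or loss fitted against DMSO baseline.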

[18] = biological target: human Retinoic Acid Receptor beta (RARb), RARB (gene 5915) (UniProt P10826); test: ATG_RARb_TRANS: Attagene TRANS-FACTORIAL HepG2 Assay for human Retinoic Acid Receptor beta (AID 2283004; active means hit-call score of the fitted dose curve at least 0.9, where 1 is the maximum)
Method in brief: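 HepG2 cells transiently transfected with multiplexed GAL4-UAS reporter units expressing chimeric NR–Gal4 fusions; 24 h compound exposure. Reporter mRNA quantified by RT-PCR, 6-FAM labelling, HpaI digestion and capillary electrophoresis; gain-of-signal fitted against DMSO baseline.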

Sequence of Peroxisome proliferator-activated receptor gamma (Homo sapiens) (P37231 whole entry, looked up): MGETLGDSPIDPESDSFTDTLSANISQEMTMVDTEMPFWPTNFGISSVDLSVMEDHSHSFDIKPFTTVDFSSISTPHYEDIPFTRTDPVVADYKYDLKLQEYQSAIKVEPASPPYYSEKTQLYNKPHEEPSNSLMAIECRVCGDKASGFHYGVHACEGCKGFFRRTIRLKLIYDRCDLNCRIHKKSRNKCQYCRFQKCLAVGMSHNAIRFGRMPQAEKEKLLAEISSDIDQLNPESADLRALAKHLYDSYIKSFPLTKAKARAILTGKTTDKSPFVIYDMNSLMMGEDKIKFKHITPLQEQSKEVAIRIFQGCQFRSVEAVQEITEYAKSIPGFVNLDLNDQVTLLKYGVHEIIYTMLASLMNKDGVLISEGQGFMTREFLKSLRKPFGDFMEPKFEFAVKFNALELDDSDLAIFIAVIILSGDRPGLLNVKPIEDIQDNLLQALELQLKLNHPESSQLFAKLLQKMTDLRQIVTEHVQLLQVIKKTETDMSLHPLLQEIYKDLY
Sequence of Myc proto-oncogene protein (Homo sapiens) (P01106 whole entry, looked up, the tested form may be a part): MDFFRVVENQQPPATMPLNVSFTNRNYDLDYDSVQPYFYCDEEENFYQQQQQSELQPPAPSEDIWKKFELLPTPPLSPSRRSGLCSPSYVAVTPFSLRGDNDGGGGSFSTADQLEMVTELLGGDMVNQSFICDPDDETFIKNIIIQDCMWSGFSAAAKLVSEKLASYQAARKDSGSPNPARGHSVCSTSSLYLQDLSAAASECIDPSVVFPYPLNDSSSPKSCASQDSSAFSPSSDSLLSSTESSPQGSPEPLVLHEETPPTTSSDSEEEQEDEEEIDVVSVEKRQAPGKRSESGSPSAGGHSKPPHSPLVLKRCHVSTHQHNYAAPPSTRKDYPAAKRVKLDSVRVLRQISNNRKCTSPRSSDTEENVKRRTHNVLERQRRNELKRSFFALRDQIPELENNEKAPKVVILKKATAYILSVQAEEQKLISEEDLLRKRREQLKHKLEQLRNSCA
Sequence of human Peroxisome Proliferator-activated Receptor alpha (PPARa), PPARA (gene 5465) (Q07869 whole entry, looked up, the tested form may be a part): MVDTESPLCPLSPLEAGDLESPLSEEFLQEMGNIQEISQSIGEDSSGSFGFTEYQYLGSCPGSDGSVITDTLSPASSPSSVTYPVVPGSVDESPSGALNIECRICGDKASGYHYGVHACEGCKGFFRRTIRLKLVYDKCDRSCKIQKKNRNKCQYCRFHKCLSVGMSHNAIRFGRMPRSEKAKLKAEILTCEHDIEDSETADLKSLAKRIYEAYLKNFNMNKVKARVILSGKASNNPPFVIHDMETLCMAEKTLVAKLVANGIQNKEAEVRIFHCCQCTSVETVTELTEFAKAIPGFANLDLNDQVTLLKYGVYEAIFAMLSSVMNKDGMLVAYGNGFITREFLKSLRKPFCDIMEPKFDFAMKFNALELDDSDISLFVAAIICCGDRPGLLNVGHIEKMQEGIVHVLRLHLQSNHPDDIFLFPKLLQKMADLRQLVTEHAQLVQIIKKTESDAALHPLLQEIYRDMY
Sequence of human Peroxisome Proliferator-activated Receptor delta (PPARd), PPARD (gene 5467) (Q03181 whole entry, looked up, the tested form may be a part): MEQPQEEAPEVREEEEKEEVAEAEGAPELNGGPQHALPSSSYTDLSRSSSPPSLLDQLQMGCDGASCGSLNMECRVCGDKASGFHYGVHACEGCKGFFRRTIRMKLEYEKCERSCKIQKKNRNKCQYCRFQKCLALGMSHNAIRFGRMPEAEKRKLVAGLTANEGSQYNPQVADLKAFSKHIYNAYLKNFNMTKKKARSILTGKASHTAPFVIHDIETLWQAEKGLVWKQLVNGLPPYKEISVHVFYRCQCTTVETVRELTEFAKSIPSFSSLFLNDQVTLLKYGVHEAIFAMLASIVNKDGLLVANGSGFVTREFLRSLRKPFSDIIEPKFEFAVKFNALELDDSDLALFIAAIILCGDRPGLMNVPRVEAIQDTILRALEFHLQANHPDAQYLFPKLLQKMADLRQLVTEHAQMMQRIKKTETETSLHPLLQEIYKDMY
Sequence of Nuclear receptor subfamily 1 group I member 2 (Homo sapiens) (O75469 whole entry, looked up, the tested form may be a part): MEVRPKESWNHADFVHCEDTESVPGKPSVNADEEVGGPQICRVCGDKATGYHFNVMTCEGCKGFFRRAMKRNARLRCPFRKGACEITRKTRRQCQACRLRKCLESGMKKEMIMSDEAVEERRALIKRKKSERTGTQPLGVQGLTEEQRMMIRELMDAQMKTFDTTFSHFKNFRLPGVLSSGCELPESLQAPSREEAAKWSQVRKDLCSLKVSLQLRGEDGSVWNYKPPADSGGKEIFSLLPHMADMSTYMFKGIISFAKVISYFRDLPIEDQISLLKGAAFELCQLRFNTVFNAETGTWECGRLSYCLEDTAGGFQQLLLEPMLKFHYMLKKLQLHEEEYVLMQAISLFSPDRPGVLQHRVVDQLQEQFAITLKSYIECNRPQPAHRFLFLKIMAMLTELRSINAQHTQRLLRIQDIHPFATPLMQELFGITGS
Sequence of Cellular tumor antigen p53 (Homo sapiens) (P04637 whole entry, looked up, the tested form may be a part): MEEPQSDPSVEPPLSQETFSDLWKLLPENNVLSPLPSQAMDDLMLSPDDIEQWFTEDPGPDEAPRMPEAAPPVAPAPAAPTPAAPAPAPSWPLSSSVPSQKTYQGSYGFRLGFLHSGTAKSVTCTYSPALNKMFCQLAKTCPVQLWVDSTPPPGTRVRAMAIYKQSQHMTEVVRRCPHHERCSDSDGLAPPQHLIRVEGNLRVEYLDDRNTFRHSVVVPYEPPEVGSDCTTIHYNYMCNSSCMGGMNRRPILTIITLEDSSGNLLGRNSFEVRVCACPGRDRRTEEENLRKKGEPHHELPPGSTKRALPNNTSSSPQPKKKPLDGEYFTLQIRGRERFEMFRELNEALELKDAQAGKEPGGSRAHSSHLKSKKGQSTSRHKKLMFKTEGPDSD
Sequence of human RAR-related Orphan Receptor gamma (RORg), RORC (gene 6097) (P51449 whole entry, looked up, the tested form may be a part): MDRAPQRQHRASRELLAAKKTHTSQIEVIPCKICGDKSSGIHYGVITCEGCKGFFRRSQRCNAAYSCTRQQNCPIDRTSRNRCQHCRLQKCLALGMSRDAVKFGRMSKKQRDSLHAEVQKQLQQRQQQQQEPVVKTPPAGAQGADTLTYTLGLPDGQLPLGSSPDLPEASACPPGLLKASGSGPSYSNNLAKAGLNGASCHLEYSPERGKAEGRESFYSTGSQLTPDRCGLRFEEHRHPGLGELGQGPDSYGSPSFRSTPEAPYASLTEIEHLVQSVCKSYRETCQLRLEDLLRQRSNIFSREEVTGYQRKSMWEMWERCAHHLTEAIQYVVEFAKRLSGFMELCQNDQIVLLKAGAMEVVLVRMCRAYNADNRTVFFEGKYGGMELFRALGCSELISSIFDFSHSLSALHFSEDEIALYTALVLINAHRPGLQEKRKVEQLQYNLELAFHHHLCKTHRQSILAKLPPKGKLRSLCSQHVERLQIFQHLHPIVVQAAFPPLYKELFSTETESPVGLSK
Sequence of human Retinoic Acid Receptor beta (RARb), RARB (gene 5915) (P10826 whole entry, looked up, the tested form may be a part): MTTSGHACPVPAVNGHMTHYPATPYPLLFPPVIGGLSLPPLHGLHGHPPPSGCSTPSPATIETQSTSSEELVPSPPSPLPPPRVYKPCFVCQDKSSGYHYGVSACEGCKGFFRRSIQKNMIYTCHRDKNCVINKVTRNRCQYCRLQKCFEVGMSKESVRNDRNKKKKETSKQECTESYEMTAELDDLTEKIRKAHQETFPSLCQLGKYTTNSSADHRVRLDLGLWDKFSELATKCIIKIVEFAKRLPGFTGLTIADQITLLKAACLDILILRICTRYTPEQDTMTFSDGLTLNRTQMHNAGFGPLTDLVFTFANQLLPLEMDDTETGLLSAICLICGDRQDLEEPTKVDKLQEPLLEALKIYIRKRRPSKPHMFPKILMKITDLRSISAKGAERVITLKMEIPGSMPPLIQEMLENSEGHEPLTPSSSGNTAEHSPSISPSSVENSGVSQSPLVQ

CC(=O)O[C@]1(C(C)=O)CC[C@H]2[C@@H]3C=C(Cl)C4=CC(=O)[C@@H]5C[C@@H]5[C@]4(C)[C@H]3CC[C@@]21C
outcome [1]: inactive
outcome [2]: inactive
AC50 [3]: 48.4 µM (active) [middle of 4 runs]
outcome [3]: inactive
AC50 [4]: 73.6 µM (active) and 64.9 µM (active) and 45.3 µM (active)
outcome [4]: inactive
outcome [5]: inactive
outcome [6]: inactive
outcome [7]: inactive
outcome [8]: inactive
outcome [9]: inactive
AC50 [10]: 100 µM (active)
outcome [10]: inactive
outcome [11]: inactive
AC50 [12]: 29.5 µM (active)
outcome [13]: inactive
outcome [14]: inactive
outcome [15]: inactive

COc1ccc(OC(F)(F)F)cc1CN[C@H]1CCCN[C@H]1c1ccccc1
outcome [1]: inactive
outcome [2]: inactive
AC50 [3]: 11 µM (active)
outcome [4]: inactive
AC50 [16]: 2.91 µM (active)
AC50 [5]: 6.74 µM (active)
AC50 [6]: 20 µM (active)
outcome [7]: inactive
AC50 [8]: 26.9 µM (active)
outcome [9]: inactive
outcome [10]: inactive
outcome [11]: inactive
AC50 [12]: 28.2 µM (active)
AC50 [14]: 2.95 µM (active)

CS(=O)(=O)c1ccc([C@@H](C[C@H]2CCC(=O)C2)C(=O)Nc2cnccn2)cc1Cl
outcome [1]: inactive
outcome [2]: inactive
AC50 [3]: 48.9 µM (active)
outcome [4]: inactive
outcome [16]: inactive
outcome [5]: inactive
outcome [6]: inactive
outcome [7]: inactive
outcome [8]: inactive
outcome [9]: inactive
outcome [11]: inactive
outcome [12]: inactive
outcome [13]: inactive
outcome [14]: inactive
outcome [15]: inactive

O=NO
outcome [1]: inactive
outcome [17]: inactive
outcome [2]: inactive
outcome [3]: inactive
outcome [4]: inactive
outcome [5]: inactive
outcome [6]: inactive
outcome [7]: inactive
outcome [8]: inactive
outcome [9]: inactive
outcome [11]: inactive
outcome [18]: inactive
outcome [12]: inactive
outcome [14]: inactive

O=C1NC(=O)C(c2ccccc2)(c2ccccc2)N1
outcome [1]: inactive
outcome [17]: inactive
outcome [3]: inactive
outcome [4]: inactive
outcome [5]: inactive
outcome [6]: inactive
outcome [7]: inactive
outcome [8]: inactive
outcome [11]: inactive
outcome [12]: inactive
outcome [13]: inactive
outcome [14]: inactive

CC(C)(C)c1ccccc1
outcome [1]: inactive
outcome [17]: inactive
outcome [3]: inactive
outcome [4]: inactive
outcome [16]: inactive
outcome [5]: inactive
outcome [6]: inactive
outcome [7]: inactive
outcome [8]: inactive
outcome [9]: inactive
outcome [11]: inactive
outcome [12]: inactive

Nc1nc(Cl)nc2c1ncn2[C@H]1C[C@H](O)[C@@H](CO)O1
outcome [1]: inactive
AC50 [2]: 16.9 µM (active)
outcome [3]: inactive
outcome [4]: inactive
outcome [16]: inactive
AC50 [5]: 0.494 µM (active)
outcome [6]: inactive
outcome [7]: inactive
outcome [8]: inactive
AC50 [9]: 66.5 µM (active)
outcome [10]: inactive
outcome [11]: inactive
AC50 [12]: 0.147 µM (active)
outcome [14]: inactive

CC(=O)O
outcome [1]: inactive
outcome [17]: inactive
outcome [3]: inactive
outcome [4]: inactive
outcome [5]: inactive
outcome [6]: inactive
outcome [7]: inactive
outcome [8]: inactive
outcome [9]: inactive
outcome [11]: inactive
outcome [12]: inactive
outcome [14]: inactive

C#CC(O)C(CC)CCCC (centres undefined)
outcome [1]: inactive
outcome [17]: inactive
AC50 [2]: 67.2 µM (active)
AC50 [3]: 53.3 µM (active)
outcome [4]: inactive
outcome [5]: inactive
outcome [6]: inactive
outcome [7]: inactive
outcome [8]: inactive
outcome [11]: inactive
outcome [12]: inactive
AC50 [13]: 59.2 µM (active)
AC50 [14]: 25.5 µM (active)
